Laboratory results from PubChem BioAssay (NCATS).
Inconclusive results are not listed. Activity calls are given as the source filed them. The call rests on the fitted dose curve; in most records, active means well fitted curve in the direction sought with a large enough effect; inconclusive means small, poorly fitted or top-dose-only effect, or another doubt; inactive means no such curve, though single readings can be large; an effect the other way counts as inactive or inconclusive.

What was measured:
[1] = tested on: HEK293; test: Cytotoxic Profiling of Annotated Libraries Using Quantitative High-Throughput Screening (AID 1296008); conditions: Five cell lines viability, CellTiter-Glo ATP luminescence, 48-72 h; max response: stronger effect = lower value; further: nearly all actives have a fitted effect of over 60% in size; further: potency means the concentration at half of the fitted maximal effect; on max response: on the % scale 0 is the no-effect control and ±100 the full control effect
Outline: (§1)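 Cytotoxicity was measured as CellTiter-Glo ATP luminescence, read after 10 min at room temperature. Compound treatment of the cells lasted 48 or 72 hr at 37 degrees Celsius in a qHTS format.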

[2] = tested on: KB-3-1; test: as above; conditions: Five cell lines viability, CellTiter-Glo ATP luminescence, 48-72 h; max response: stronger effect = lower value
Outline: as §1

[3] = tested on: NIH3T3; test: as above; conditions: Five cell lines viability, CellTiter-Glo ATP luminescence, 48-72 h; max response: stronger effect = lower value
Outline: as §1

[4] = tested on: C33A; test: Primary qHTS to identify gynecologic anti-cancer compounds using libraries of approved drugs and bioactive compounds (AID 1345084); conditions: Gynecologic cancer cell panel viability, ATPlite luminescence, 48 h; series mostly up to 57.5 µM; further: on the % scale 0 is the no-effect control and ±100 the full control effect; nearly all actives have a fitted effect of over 55% in size
Outline: (§2)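 Five-concentration response, 48 h; readout is ATP-driven luciferase luminescence.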

[5] = tested on: CAOV3; test: as above; conditions: Gynecologic cancer cell panel viability, ATPlite luminescence, 48 h; series mostly up to 57.5 µM
Outline: as §2

[6] = tested on: CASKI; test: as above; conditions: Gynecologic cancer cell panel viability, ATPlite luminescence, 48 h; series mostly up to 57.5 µM
Outline: as §2

[7] = tested on: Es-2; test: as above; conditions: Gynecologic cancer cell panel viability, ATPlite luminescence, 48 h; series mostly up to 57.5 µM
Outline: as §2

[8] = tested on: HeLa; test: as above; conditions: Gynecologic cancer cell panel viability, ATPlite luminescence, 48 h; series mostly up to 57.5 µM
Outline: as §2

[9] = tested on: Hek293T; test: as above; conditions: Gynecologic cancer cell panel viability, ATPlite luminescence, 48 h, control line for the selectivity index; series mostly up to 57.5 µM
Outline: as §2

[10] = tested on: JEG-3; test: as above; conditions: Gynecologic cancer cell panel viability, ATPlite luminescence, 48 h; series mostly up to 57.5 µM
Outline: as §2

[11] = tested on: NIH3T3; test: qHTS assay to identify novel small-molecules to repurpose for Merkel cell carcinoma treatment (AID 1296009); conditions: MCC and control cell lines, CellTiter-Glo viability, 72 h; at 44.8 µM (top of the series) unless noted; further: nearly all actives have a fitted effect of over 60% in size
Outline: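 Cell viability, measured as CellTiter-Glo luminescence, was normalized between DMSO and no-cell wells. The cells had been exposed to 8- or 11-point compound dilutions for 72 hr at 37 degree celsius.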

Cc1cccc(C)c1OCc1cc(C(=O)N2CCC(c3ccncc3)CC2)no1
active: Potency [1] 6.51 µM | Potency [2] 8.2 µM
inactive: max response [3] -17.2% | Potency [4] | Potency [5] | Potency [6] | Potency [7] | Potency [8] | Potency [9] | Potency [10]

CCC[C@@H]1O[C@@H]2C[C@H]3[C@@H]4CCC5=CC(=O)C=C[C@]5(C)[C@H]4[C@@H](O)C[C@]3(C)[C@]2(C(=O)CO)O1
inactive: max response [1] 0.791% | outcome [2] | max response [3] -20.8% | Potency [4] | Potency [5] | Potency [6] | Potency [7] | Potency [8] | Potency [9] | Potency [10]

COc1ccc(CCO[C@@H]2CCCC[C@H]2N2CC[C@@H](O)C2)cc1OC
inactive: max response [1] 2.72% | max response [2] 4.12% | outcome [3] | outcome [11] | Potency [4] | Potency [5] | Potency [6] | Potency [7] | Potency [8] | Potency [9] | Potency [10]

CC1C(=O)CC2C3CCC(C(=O)O)C12CC3(C)CO (stereo unspecified)
inactive: max response [1] 0.671% | max response [2] 0.285% | max response [3] -4.76% | Potency [4] | Potency [5] | Potency [6] | Potency [7] | Potency [8] | Potency [9] | Potency [10]

CCNC(=O)C1OC(n2cnc3c(N)nc(NCCc4ccc(CCC(=O)O)cc4)nc32)C(O)C1O (stereo unspecified)
inactive: max response [1] 0.517% | max response [2] -5.77% | max response [3] -0.422% | Potency [4] | Potency [5] | Potency [6] | Potency [7] | Potency [8] | Potency [9] | Potency [10]

COc1cc(O)cc(C)c1C(=O)OC1C(CO)OC(OC2C(O)C(O)C(O)C(O)C2O)C(O)C1O (stereo unspecified)
inactive: max response [1] 4.85% | max response [2] 2.63% | max response [3] -8.82% | Potency [4] | Potency [5] | Potency [6] | Potency [7] | Potency [8] | Potency [9] | Potency [10]

COC1CC(O[C@H]2CC[C@@]3(C)C(=CC[C@]4(O)C3[C@H](OC(C)=O)[C@@H](OC(=O)c3ccccc3)[C@]3(C)[C@@H](C(C)=O)CC[C@@]34O)C2)OC(C)C1OC1CC(OC)C(OC2CC(OC)C(OC3OC(C)C(OC4OC(CO)C(O)C(O)C4O)C(OC)C3O)C(C)O2)C(C)O1 (stereo partly specified)
inactive: max response [1] 1.75% | max response [2] 0.0608% | max response [3] -0.853% | activity change, negative = cytotoxicity [4] -6.27% [at 6.55 µM] | activity change, negative = cytotoxicity [5] -1.71% [at 6.55 µM] | activity change, negative = cytotoxicity [6] -17.5% [at 6.55 µM] | activity change, negative = cytotoxicity [7] 3.59% [at 6.55 µM] | activity change, negative = cytotoxicity [8] -1.12% [at 6.55 µM] | activity change, negative = cytotoxicity [9] -1.35% [at 6.55 µM] | activity change, negative = cytotoxicity [10] -8.02% [at 6.55 µM]

N[C@@]1(C(=O)O)CC[C@H]2[C@H](C(=O)O)[C@H]21
inactive: max response [1] 4.28% | max response [2] 2.99% | max response [3] 4.48% | Potency [4] | Potency [5] | Potency [6] | Potency [7] | Potency [8] | Potency [9] | Potency [10]

CC1(O)CC(O)C2(O)C=COC(O[C@@H]3O[C@H](CO)[C@@H](O)[C@H](O)[C@H]3O)C12 (stereo partly specified)
inactive: max response [1] 4.59% | max response [2] 0.806% | max response [3] -15.6% | Potency [4] | Potency [5] | Potency [6] | Potency [7] | Potency [8] | Potency [9] | Potency [10]

O=C1CC2(CCCC2)[C@H](O)C(=O)N1CCCCN1CCN(c2ncccn2)CC1
inactive: max response [1] -2.49% | max response [2] -7.77% | max response [3] -13.6% | Potency [4] | Potency [5] | Potency [6] | Potency [7] | Potency [8] | Potency [9] | Potency [10]

CNS(=O)(=O)CC1CCC(N(C)c2ncnc3[nH]ccc23)CC1 (stereo unspecified)
inactive: max response [1] -8.69% | max response [2] -6.06% | max response [3] -10.7% | Potency [4] | Potency [5] | Potency [6] | Potency [7] | Potency [8] | Potency [9] | Potency [10]

Cc1oc2ccccc2c1CNC(=O)NCc1cccs1
inactive: max response [1] -27.1% | max response [2] -11.8% | max response [3] -4.16% | Potency [4] | Potency [5] | Potency [6] | Potency [7] | Potency [8] | Potency [9] | Potency [10]

C/C=C(\C)C(=O)OCC1OC(OC2OC(COC(=O)/C(C)=C/C)C(OC3OC(CO)C(OC(=O)/C(C)=C/C)C(OC(=O)/C(C)=C/C)C3O)C(O)C2O)C(O)C(O)C1OC1OC(CO)C(OC(=O)/C(C)=C/C)C(OC(=O)/C(C)=C/C)C1O (stereo unspecified)
inactive: max response [1] -7.34% | max response [2] -4.08% | max response [3] -26.7% | activity change, negative = cytotoxicity [4] -2.64% [at 11.6 µM] | activity change, negative = cytotoxicity [5] -7.6% [at 11.6 µM] | activity change, negative = cytotoxicity [6] 2.92% [at 11.6 µM] | activity change, negative = cytotoxicity [7] 9.5% [at 11.6 µM] | activity change, negative = cytotoxicity [8] 29.5% [at 11.6 µM] | activity change, negative = cytotoxicity [9] -1.84% [at 11.6 µM] | activity change, negative = cytotoxicity [10] -2.52% [at 11.6 µM]
